The values that follow come from PubChem BioAssay.

Calls of active or inactive are those of the source.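 The calls were made as follows, unless noted: active = visual image review flags a hit and inhibition of aggregation exceeds 20%; inconclusive = visual hit but inhibition at or below 20%; inactive = no hit on visual image review.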

A short description of assay [1]: inhibitors of TNFa-induced NFkB p65 translocation, primary screen, imaging, HUVEC, MLSMR starter and 10KST1 sets (AID 438;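 active = inhibition above 20% together with a positive visual image hit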;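 also: compound added about 3h40 before a 20 min TNFalpha stimulation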;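 as to inhibition: signal is the nuclear over cytoplasmic p65 intensity ratio per well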). The following applies: HUVEC TNFa-induced p65 nuclear translocation; cell count: measured here: nuclei count (cytotoxicity indicator), at 2.08 µM; inhibition: at 2 µM, stronger effect = higher value, 0% TNFa-plus-vehicle, 100% no-TNFa wells.
A short description of assay [2]: reduction of polyQ htt aggregates in cells – imaging, exon1htt(103Q)mCFP cells, high-content imaging, primary screen (AID 483).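 Also: compound exposure lasted 3 days before fixation.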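 As to nuclei count: percent of the per-plate median nuclei count of sample wells.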 Particulars: exon1htt(103Q)mCFP cell line, aggregate imaging, at 2 µM; inhibition of aggregation: stronger effect = higher value; nuclei count: measured here: cell count, toxicity.
The nature of assay [3]: endothelial E-selectin expression blockers – imaging, HUVEC, immunofluorescence, MLSMR starter and 10KST1 sets, primary screen (AID 487;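 active = visually confirmed hit in the image check and inhibition above 20%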;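 as to inhibition: signal is fraction of cell area covered by stained E-selectin grains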;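 as to nuclei count: 100% = median nuclei count of all wells on the same plate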). The following applies: HUVEC TNFalpha-induced E-selectin immunofluorescence imaging, at 2 µM; inhibition: stronger effect = higher value; nuclei count: measured here: cell number, toxicity.
Assay [4] is described as follows: Primary imaging screen for DUSP6 inhibitors that restore phospho-Erk in transfected HeLa cells, chemical complementation (AID 609;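 active = compounds giving at least 50% inhibition in the cell-based MKP-3 phosphatase rescue imaging test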;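 as to inhibition: phospho-Erk level distribution per well compared with pooled transfected vehicle control wells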). Particulars: HeLa MKP-3 transfected, phospho-Erk imaging KS statistic, at 10 µM, cells stimulated with TPA for 15 min.
Assay [5] addresses Dual specificity protein phosphatase 6 (Homo sapiens) (UniProt Q16828). The description is as above. The following applies: HeLa MKP-3 transfected, phospho-Erk imaging KS statistic; at 10 µM; stronger effect = higher value; cells stimulated with TPA for 15 min.
For assay [6], the target named is Voltage-gated potassium channel subunit beta-2 (Rattus norvegicus) (UniProt P62483). Put plainly: inhibitors of rat Kvbeta2 reductase activity – biochemical, NADPH fluorescence, primary screen (AID 622;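 active = fluorescence slope higher than the sample average by over 3 SD, cut at about -0.22 in these data, passing the limit was not always enough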;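 also: slope of raw intensity against log time taken from 70 to 1610 s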). The following applies: recombinant KvBeta, 4-cyanobenzaldehyde reduction, at 10 µM, stronger effect = higher value.
Voltage-gated potassium channel subunit beta-2 (Rattus norvegicus), sequence (P62483 whole entry, looked up): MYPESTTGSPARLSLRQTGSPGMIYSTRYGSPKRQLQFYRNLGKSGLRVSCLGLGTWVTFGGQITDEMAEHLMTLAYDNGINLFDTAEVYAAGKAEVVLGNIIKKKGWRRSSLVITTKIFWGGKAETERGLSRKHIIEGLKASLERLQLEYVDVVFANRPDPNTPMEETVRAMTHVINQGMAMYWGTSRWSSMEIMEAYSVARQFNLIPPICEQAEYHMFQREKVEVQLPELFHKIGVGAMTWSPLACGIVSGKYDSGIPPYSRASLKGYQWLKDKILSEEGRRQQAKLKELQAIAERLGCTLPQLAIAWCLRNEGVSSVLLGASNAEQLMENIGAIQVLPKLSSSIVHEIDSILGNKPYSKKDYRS
For assay [7] the target is unchanged. Put plainly: enhancers of rat Kvbeta2 NADPH turnover – biochemical, NADPH fluorescence, primary screen (AID 623;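 active = NADPH fluorescence slope more negative than the mean of all samples by about 3 SD, 99.7% confidence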;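 also: fluorescence intensity change per second fitted from 20 to 320 s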). Particulars: Recombinant KvBeta, NADPH fluorescence decrease slope, 10 min; at 10 µM; stronger effect = lower value.
The target of assay [8] is Muscarinic acetylcholine receptor M4 (Homo sapiens) (UniProt P08173). Put plainly: M4-linked GIRK flux change, two-sided – cell-based, HEK293 M4/GIRK, thallium flux, BTC-AM, M4 allosteric agonist project, primary screen (AID 625;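 active = fluorescence slope after compound addition differing from the mean of all tested samples at 99.7% confidence, mostly higher but some lower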;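 also: thallium influx through GIRK channels coupled to M4 in HEK293 cells with BTC-AM dye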). Particulars: at 10 µM, actives lie on both sides.
Muscarinic acetylcholine receptor M4 (Homo sapiens), sequence (P08173 whole entry, looked up): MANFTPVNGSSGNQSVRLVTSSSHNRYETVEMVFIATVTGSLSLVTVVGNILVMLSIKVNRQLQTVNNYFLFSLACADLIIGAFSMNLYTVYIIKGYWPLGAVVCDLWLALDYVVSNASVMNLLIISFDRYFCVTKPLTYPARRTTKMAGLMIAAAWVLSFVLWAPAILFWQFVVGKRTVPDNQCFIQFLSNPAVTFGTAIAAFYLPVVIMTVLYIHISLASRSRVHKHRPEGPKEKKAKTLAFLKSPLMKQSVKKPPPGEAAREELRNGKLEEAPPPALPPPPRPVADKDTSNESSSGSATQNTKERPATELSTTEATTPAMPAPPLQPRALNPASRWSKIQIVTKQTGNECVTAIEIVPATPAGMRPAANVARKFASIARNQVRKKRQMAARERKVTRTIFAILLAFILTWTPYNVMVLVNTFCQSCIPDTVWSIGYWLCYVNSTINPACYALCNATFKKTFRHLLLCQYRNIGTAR
A short description of assay [9]: inhibitors of larval lipid processing in zebrafish, primary screen, whole organism, PED6 fluorescence, gall bladder and intestine (AID 686;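 active = a full or partial loss of lipid-probe fluorescence in the fish gall bladder, intestine or both, judged by eye; inactive = no fluorescence loss, or compound toxic to the fish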;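 also: larvae 5 to 7 days old with five fish per well; signal comes from phospholipase A2 cleavage of quenched PED6 carried via bile; overnight exposure to compound and PED6 before scoring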). Particulars: Zebrafish larvae PED6 lipid processing, fluorescence scoring; screened at 20 µM (by protocol).
Assay [10] can be described thus: loss of swimming-algae plug formation – whole organism, Chlamydomonas reinhardtii, WT vs cilia-less mutant, absorbance, 96-well, primary screen (AID 463189;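 active = inhibition at or above 50% relative to wild type and mutant plate controls; inactive = inhibition below 50%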;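 also: 0% = wild type cc124 cells in DMSO and 100% = ciliumless bld1 mutant cells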). The following applies: Chlamydomonas reinhardtii gravitaxis, OD600 absorbance, 2 days; at 10 µM; stronger effect = higher value.
Assay [11] is described as follows: blockers of RIG-like receptor reporter activation – cell-based, Sendai virus stimulus, luciferase, 10K MLSCN set, TLR/RLR signaling modifier project, primary screen (AID 602276;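 active = inhibition at or above 50% at 10 µM; inactive = inhibition below 50%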;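 also: firefly luciferase from ISG56 promoter only with Renilla not read in this screen; 0% = Sendai virus plus DMSO and 100% = medium plus DMSO without virus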). Particulars: HEK293 RL24 IRF3 luciferase reporter, at 10 µM, stronger effect = higher value.
Assay [12] can be described thus: TLR3 IRF3 reporter activation blockers – cell-based, poly I:C stimulus, luciferase, 10K MLSCN set, primary screen (AID 602277;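 active = inhibition of the reporter signal at or above 50%; inactive = inhibition below 50%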). Particulars: HEK293-TLR3 RL24 IRF3 luciferase reporter, at 10 µM, stronger effect = higher value. A general note: In a reporter assay the amount or activity of a reporter protein is the signal.
Setting [13] is: measured here: cell density z-score.
Setting [14] is: measured here: nuclear c-Myc green intensity z-score.
Where [15] appears, read: measured here: nuclear pErk red intensity z-score, stronger effect = higher value.

Dual specificity protein phosphatase 6 (Homo sapiens), sequence (Q16828 whole entry, looked up): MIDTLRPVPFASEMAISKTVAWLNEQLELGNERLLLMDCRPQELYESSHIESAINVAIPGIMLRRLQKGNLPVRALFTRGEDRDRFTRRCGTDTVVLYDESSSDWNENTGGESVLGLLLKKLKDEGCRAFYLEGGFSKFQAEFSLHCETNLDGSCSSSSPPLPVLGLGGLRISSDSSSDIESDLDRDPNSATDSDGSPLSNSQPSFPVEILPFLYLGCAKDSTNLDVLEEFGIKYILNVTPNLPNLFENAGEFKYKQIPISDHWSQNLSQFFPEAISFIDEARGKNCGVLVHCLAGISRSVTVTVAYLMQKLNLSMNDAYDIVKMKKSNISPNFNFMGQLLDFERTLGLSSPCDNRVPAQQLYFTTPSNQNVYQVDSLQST

A word on the inhibition: it is the relative decrease from the control value, in per cent. In the case of `Cc1nc2c(o1)CCc1ccccc1C2O` (stereo not given), in assay [1], the cell count worked out at 606. The inhibition in [1] was 3.6% (inactive); in assay [3] it was -16.2% (inactive); in [5], 15.5% (inactive); in assay [10], 19.1% (inactive); in [11], 2.65% (inactive); in [12], 14.8% (inactive). In [2], the inhibition of aggregation is -5% (inactive). Besides, the nuclei count in [2] worked out at 106%; in assay [3] it was 99.8%. Besides, the z-score in [4] (setting [13]) is 3.05; in assay [4] (setting [14]) it was -1.58; in assay [4] (setting [15]), -1.98. Also, the fluorescence slope was -0.523 (inactive) in assay [6] and 0.00553 (inactive) in assay [8]. Also, the NADPH fluorescence slope in assay [7] was -4e-05 (inactive). In addition, the outcome in [9] was inactive.

With `CCCCc1nc2n[nH]c(N)c2c2c1CCCC2`, in assay [1], the cell count stood at 512. Moreover, the inhibition is -7.9% (inactive) in [1]; -85.3% (inactive) in assay [3]; 3.49% (inactive) in assay [5]; 10.9% (inactive) in [10]; -0.43% (inactive) in assay [11]; 8.9% (inactive) in assay [12]. In assay [2], the inhibition of aggregation is -112% (inactive). For the same compound, the figures for the nuclei count in assay [2] and in [3] were 2.8% and 124%, respectively. Besides, the z-score in assay [4] (setting [13]) is -0.979; in assay [4] (setting [14]), 1.39; in assay [4] (setting [15]), 0.873. Besides, the fluorescence slope in assay [6] was -0.447 (inactive); in assay [8], 0.00605 (inactive). Moreover, the NADPH fluorescence slope in [7] is -0.000136 (inactive). For the same compound, the result in [9] was inactive.

For `N#C/C(C(=O)NCc1ccco1)=C1/SC(Cc2ccc(F)cc2)C(=O)N1c1ccccc1` (stereo not given), in [1], the cell count was found to be 598. Also, the inhibition in [1] is 4.7% (inactive); in [3] it was -13.2% (inactive); in assay [5], -2.09% (inactive); in assay [10], -7.54% (inactive); in [11] it was 11.5% (inactive); in [12] it was 20.4% (inactive). Further, the inhibition of aggregation in assay [2] was -63.4% (inactive). Also, the nuclei count in [2] amounted to 75.6%; in assay [3], 108%. Besides, the z-score in assay [4] (setting [13]) came out at 0.348; in [4] (setting [14]), 0.139; in assay [4] (setting [15]), 0.51. Besides, the fluorescence slope in [6] was -0.437 (inactive); in assay [8], 0.00419 (inactive). The NADPH fluorescence slope in assay [7] is -2.8e-05 (inactive). The outcome in assay [9] is “inactive; toxic”.

`C/C(=C\C(=O)O)CC(=O)O`: in assay [1], the cell count was determined as 333. In addition, the inhibition in assay [1] was -2.6% (inactive); in assay [3], -133% (inactive); in assay [5], 19.4% (inactive); in assay [10] it was -0.382% (inactive); in [11] it was 2.17% (inactive); in assay [12], 13.5% (inactive). In addition, the inhibition of aggregation in [2] was 25.8% (inactive). Further, the nuclei count came out at 93.1% in [2] and 117% in [3]. Besides, the z-score in [4] (setting [13]) is 0.304; in assay [4] (setting [14]) it was -0.204; in assay [4] (setting [15]), -2.54. For the same compound, the fluorescence slope in assay [6] is -0.486 (inactive); in [8], 0.00465 (inactive). The NADPH fluorescence slope in [7] is -0.000131 (inactive). In assay [9], the call was inactive.

For the compound `O=C(NCc1cccnc1)c1ccc(=O)oc1`, in assay [1], the cell count was determined as 649. Moreover, the inhibition in [1] was -2% (inactive); in assay [3] it was 43% (inactive); in assay [5] it was 4.37% (inactive); in [10], 18.7% (inactive); in [11], 10.2% (inactive); in assay [12] it was 11.5% (inactive). In addition, in assay [2], the inhibition of aggregation is -18.7% (inactive). Besides, the nuclei count is 103% in assay [2] and 110% in [3]. Moreover, the results for the z-score in assay [4] (setting [13]), in [4] (setting [14]) and in [4] (setting [15]) were -0.741, 1.41 and -1.58, respectively. For the same compound, the fluorescence slope in assay [6] was -0.496 (inactive); in assay [8], 0.00411 (inactive). Further, the NADPH fluorescence slope in [7] is -4.3e-05 (inactive). The result in assay [9] was inactive.

As to `Cc1ccc(C(=O)/C=C/Nc2cccc(O)c2)cc1`, the cell count in [1] was determined as 368. The inhibition in assay [1] is -4.7% (inactive); in assay [3], -0.2% (inactive); in assay [5] it was -8.59% (inactive); in assay [10], 37.3% (inactive); in assay [11], 5.62% (inactive); in [12], -32.3% (inactive). Besides, the inhibition of aggregation in assay [2] was -12% (inactive). For the same compound, the nuclei count turned out to be 106% in assay [2] and 115% in assay [3]. Besides, the z-score in [4] (setting [13]) is -0.411; in assay [4] (setting [14]), -0.594; in assay [4] (setting [15]), 0.929. Besides, the fluorescence slope in assay [6] was -0.467 (inactive); in [8] it was 0.00389 (inactive). Besides, the NADPH fluorescence slope in assay [7] is -0.000129 (inactive). Besides, in [9], the call was inactive.

For `COC(=O)C(NC(C)=O)(Nc1ccccn1)C(F)(F)F` (stereo not given), the cell count in assay [1] amounted to 499. For the same compound, the inhibition was -0.5% (inactive) in [1]; -61.1% (inactive) in assay [3]; 41.5% (inactive) in assay [5]; -7.72% (inactive) in assay [10]; 12.5% (inactive) in assay [11]; 20.1% (inactive) in assay [12]. Moreover, the inhibition of aggregation in assay [2] was 12.2% (inactive). Further, the nuclei count in [2] was determined as 111%; in assay [3], 121%. Further, the results for the z-score in [4] (setting [13]), in [4] (setting [14]) and in assay [4] (setting [15]) were 2.44, -0.933 and -0.0238, respectively. For the same compound, the values for the fluorescence slope in assay [6] and in [8] were -0.44 (inactive) and 0.00527 (inactive), respectively. For the same compound, the NADPH fluorescence slope in assay [7] is -0.000125 (inactive). The outcome in [9] was inactive.

Turning to `O=C(C1CC1(c1ccccc1)c1ccccc1)N1CCOCC1` (stereo not given), the cell count in [1] was 402. For the same compound, the inhibition is -6.3% (inactive) in assay [1]; -60.9% (inactive) in assay [3]; -0.584% (inactive) in assay [5]; 35% (inactive) in assay [10]; 18.5% (inactive) in assay [11]; 22.6% (inactive) in assay [12]. Also, in [2], the inhibition of aggregation is 13.6% (inactive). Moreover, the nuclei count came to 80.6% in [2] and 150% in assay [3]. Also, the z-score is 0.0865 in assay [4] (setting [13]), -1.65 in assay [4] (setting [14]) and -0.311 in assay [4] (setting [15]). In addition, the fluorescence slope in [6] is -0.416 (inactive); in [8], 0.00482 (inactive). The NADPH fluorescence slope in assay [7] is -6.1e-05 (inactive). In [9], the compound was classed as inactive.

On to `CCOC(=O)c1ccc(N=Cc2nc(-c3ccccc3)oc2OC(C)=O)cc1`, for which the cell count in assay [1] was determined as 794. For the same compound, the inhibition in assay [1] is -6.6% (inactive); in assay [3] it was -0.4% (inactive); in assay [5] it was 11.3% (inactive); in assay [10], 23.8% (inactive); in assay [11] it was 4.63% (inactive); in assay [12], 11.1% (inactive). Also, in assay [2], the inhibition of aggregation is -2.7% (inactive). Also, the nuclei count in assay [2] stood at 98.2%; in [3], 120%. Further, the z-score in assay [4] (setting [13]) is 0.0584; in assay [4] (setting [14]) it was 0.0892; in assay [4] (setting [15]), -0.36. For the same compound, the fluorescence slope was -0.395 (inactive) in assay [6] and 0.00761 (inactive) in assay [8]. In addition, the NADPH fluorescence slope in assay [7] was -5.5e-05 (inactive). Further, the outcome in assay [9] is “inactive; toxic”.

Take `O=S(=O)(c1ccc2ccccc2c1)N(CC(O)CN1CCOCC1)c1ccccc1` (stereo not given): the cell count in assay [1] worked out at 576. For the same compound, the inhibition was -8.7% (inactive) in assay [1]; -7.5% (inactive) in assay [3]; 1.42% (inactive) in [5]; 143% (active) in assay [10]; 20.7% (inactive) in [11]; 14.9% (inactive) in assay [12]. Further, the inhibition of aggregation in assay [2] is -10.4% (inactive). The values for the nuclei count in [2] and in assay [3] were 113% and 105%, respectively. Moreover, the z-score was 0.984 in assay [4] (setting [13]), 1.41 in assay [4] (setting [14]) and -0.234 in [4] (setting [15]). Also, the fluorescence slope was -0.344 (inactive) in assay [6] and 0.00503 (inactive) in [8]. Further, the NADPH fluorescence slope in [7] is -3.3e-05 (inactive). In addition, the compound was called inactive in assay [9].
